We go through five compounds from PubChem BioAssay (EPA / NIEHS).

SMILES strings stand for the structures. The source made the active and inactive calls. Rule for the calls: active = hit-call score of the fitted dose curve at least 0.9, where 1 is the maximum; inactive = score below 0.9.

As a reminder, the AC50 is the concentration at which the activity in the assay is half-maximal.

A short description of assay [1]: ATG_DR4_LXR_CIS: Attagene CIS-FACTORIAL HepG2 Assay for human Liver X Receptor (LXR), DR4 submotif (AID 2282929). To be noted: HepG2 Attagene DR4 cis-reporter, mRNA transcription; actives raise or lower the signal. Summed up: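 Endogenous factor activity at a DR4 cis-element is read as reporter mRNA in transiently transfected HepG2 cells. Exposure lasts 24 h; transcripts are amplified, fluorescently labelled and sized by capillary electrophoresis, with DMSO as baseline.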

In assay [2] the target is Aryl hydrocarbon receptor (Homo sapiens) (UniProt P35869). Kind of assay: ATG_Ahr_CIS: Attagene CIS-FACTORIAL HepG2 Assay for human Aryl Hydrocarbon Receptor (Ahr) (AID 2282930). The settings on record: HepG2 AhR cis-factorial reporter transcription; actives raise or lower the signal. Summed up:
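Following 24 h of chemical dosing, transfected HepG2 liver cells with cis-driven reporter units were lysed for RNA; reporter mRNA was quantified via RT-PCR and capillary electrophoresis, and responses fitted bidirectionally from DMSO.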

Assay [3] is described as follows: ATG_AP_1_CIS: Attagene CIS-FACTORIAL HepG2 Assay for human Activator Protein 1 (AP-1) (AID 2282931). To be noted: HepG2 Attagene cis-factorial AP-1 reporter mRNA; actives raise or lower the signal. Summed up: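 Fluorescence of labelled PCR fragments separated by capillary electrophoresis gives reporter mRNA levels. HepG2 with transfected cis-regulated reporter units, 24 h exposure; DMSO serves as baseline for bidirectional curve fits.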

A short description of assay [4]: ATG_AP_2_CIS: Attagene CIS-FACTORIAL HepG2 Assay for human Activator Protein 2 (AP-2) (AID 2282932). To be noted: HepG2 AP-2 cis-reporter, Attagene transcription factor profiling; actives raise or lower the signal. Summed up: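 Cells (HepG2) transfected with promoter-driven reporter constructs, treated 24 h. Total RNA reverse-transcribed, reporter cDNA PCR-amplified, FAM-labelled by primer extension, digested, resolved by capillary electrophoresis. Activity fitted both directions versus DMSO.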

A short description of assay [5]: ATG_BRE_CIS: Attagene CIS-FACTORIAL HepG2 Assay for human Bone Morphogenetic Protein (BMP) Response Element (BRE) (AID 2282933). To be noted: HepG2 BMP response element reporter, Attagene transcription factor profiling; actives raise or lower the signal. Summed up: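 HepG2 cells transiently transfected with multiplexed cis-element reporter units were dosed with chemical for 24 h. Reporter mRNA was measured by RT-PCR with fluorescent labelling, HpaI digestion and capillary electrophoresis; bidirectional fitting relative to DMSO.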

Assay [6] is described as follows: ATG_E_Box_CIS: Attagene CIS-FACTORIAL HepG2 Assay for human Enhancer Box (E-box) (AID 2282936). The settings on record: HepG2 E-box cis-reporter transcription, actives raise or lower the signal. The gist of the method:
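Endogenous transcription factor activity was sensed in human HepG2 liver cells through transfected cis-promoter reporter units. After 24 h of dosing, total RNA was reverse-transcribed and reporter cDNA resolved by capillary electrophoresis.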

The nature of assay [7]: ATG_M_61_CIS: Attagene CIS-FACTORIAL HepG2 Assay for M61 Transcription Factor (Internal Marker) (AID 2282937). To be noted: HepG2 Attagene CIS-FACTORIAL M61 internal marker reporter; actives raise or lower the signal. The gist of the method:
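This endpoint serves as an internal background control within a multiplexed HepG2 cis-reporter panel. Cells are exposed for 24 h; reporter mRNA is amplified, fluorescently labelled and sized by capillary electrophoresis, with DMSO as negative control.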

Assay [8] can be described thus: ATG_EGR_CIS: Attagene CIS-FACTORIAL HepG2 Assay for human Early Growth Response 1 (EGR1) (AID 2282938). To be noted: HepG2 Attagene CIS-FACTORIAL EGR reporter mRNA; actives raise or lower the signal. The gist of the method: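 HepG2, transient MRTU transfection (cis promoters), 24 h compound. RNA → RT (oligo-dT) → PCR → 6-FAM labelling → HpaI cut → CE fluorescence. Bidirectional fit, DMSO baseline.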

A short description of assay [9]: ATG_M_19_CIS: Attagene CIS-FACTORIAL HepG2 Assay for M19 Transcription Factor (Internal Marker) (AID 2282939). The settings on record: HepG2 Attagene CIS-FACTORIAL M19 internal marker reporter; actives raise or lower the signal. Summed up: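 HepG2 cells transiently transfected with cis-regulated multiple reporter transcription units were dosed for 24 h; reporter mRNA was quantified by RT-PCR, 6-FAM primer-extension labelling, HpaI digestion and capillary electrophoresis, with bidirectional fitting against DMSO baseline.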

Assay [10] in a line: ATG_Ets_CIS: Attagene CIS-FACTORIAL HepG2 Assay for human Erythroblast Transformation Specific (ETS) (AID 2282941). The settings on record: HepG2 ETS cis-reporter transcription, actives raise or lower the signal. Summed up:
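Bidirectional fit versus DMSO of reporter mRNA signal, detected by RT-PCR and capillary electrophoresis in HepG2 cells transiently transfected with cis-element reporters and dosed 24 h.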

Assay [11] deals with Hepatocyte nuclear factor 3-beta (Homo sapiens) (UniProt Q9Y261). Kind of assay: ATG_FoxA2_CIS: Attagene CIS-FACTORIAL HepG2 Assay for human Forkhead box A2 (FOXA2) (AID 2282942). To be noted: HepG2 cis-reporter transcription factor activity, 24 h; actives raise or lower the signal. Summed up: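 Cells: HepG2, transient multiplex reporter transfection. Exposure 24 h. Detection: reporter-specific RT-PCR, fluorescent labelling, restriction digest, capillary electrophoresis. Analysis: bidirectional curve fit, DMSO as negative control.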
Sequence of Hepatocyte nuclear factor 3-beta (Homo sapiens) (Q9Y261 whole entry, looked up): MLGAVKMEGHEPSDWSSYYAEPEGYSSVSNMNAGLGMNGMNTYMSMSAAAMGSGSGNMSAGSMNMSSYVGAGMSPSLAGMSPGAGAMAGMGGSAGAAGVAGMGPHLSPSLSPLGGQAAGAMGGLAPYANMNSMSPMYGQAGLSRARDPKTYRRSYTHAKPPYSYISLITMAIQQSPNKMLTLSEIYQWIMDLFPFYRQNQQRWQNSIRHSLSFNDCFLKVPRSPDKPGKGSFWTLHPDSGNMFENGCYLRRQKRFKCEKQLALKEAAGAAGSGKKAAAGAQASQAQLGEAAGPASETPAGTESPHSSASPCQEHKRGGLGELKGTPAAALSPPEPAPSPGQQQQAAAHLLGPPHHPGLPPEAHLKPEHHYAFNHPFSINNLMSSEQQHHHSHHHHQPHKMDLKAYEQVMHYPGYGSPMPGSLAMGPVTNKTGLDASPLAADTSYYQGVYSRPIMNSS

The nature of assay [12]: ATG_FoxO_CIS: Attagene CIS-FACTORIAL HepG2 Assay for human Forkhead box O (FoxO) (AID 2282943). To be noted: HepG2 Attagene cis-reporter, FoxO element, mRNA; actives raise or lower the signal. The gist of the method:
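24 h chemical exposure, HepG2 with transient cis-MRTU transfection. RNA extraction, oligo(dT) RT, reporter-specific PCR, primer-extension labelling, HpaI digestion, CE fragment analysis; bidirectional fit, DMSO baseline.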

A short description of assay [13]: ATG_GATA_CIS: Attagene CIS-FACTORIAL HepG2 Assay for human GATA Binding Protein (AID 2282944). The settings on record: HepG2 GATA cis-element reporter, Attagene multiplex mRNA; actives raise or lower the signal. The gist of the method: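 HepG2 cells transiently transfected with multiplexed cis-element reporter units reflecting endogenous transcription factor activity; reporter mRNA measured after 24 h dosing by RT-PCR, 6-FAM labeling, HpaI digestion and capillary electrophoresis. Bidirectional fitting versus DMSO baseline.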

Assay [14] can be described thus: ATG_GLI_CIS: Attagene CIS-FACTORIAL HepG2 Assay for human Zinc Finger Protein GLI1 (AID 2282945). The settings on record: HepG2, Attagene cis-factorial reporter mRNA, GLI element; actives raise or lower the signal. The gist of the method:
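HepG2 cells transiently transfected with cis-promoter multiplexed reporter units report endogenous transcription factor activity. After 24 h chemical exposure, reporter mRNA was quantified by RT-PCR, 6-FAM labelling, HpaI digestion and capillary electrophoresis, with bidirectional fitting against DMSO.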

Assay [15] is described as follows: ATG_ISRE_CIS: Attagene CIS-FACTORIAL HepG2 Assay for human Interferon Regulatory Factor 1 (IRF1) binding to an Interferon-Stimulated Response Element (ISRE) (AID 2282948). The settings on record: HepG2 ISRE cis-reporter (Attagene), mRNA transcription readout; actives raise or lower the signal. Summed up:
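Uses HepG2 liver cells transfected with cis-regulated reporters and measures mRNA 24 h post-dosing through RT-PCR, primer-extension labelling and capillary electrophoresis, with DMSO as negative control.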

Assay [16] deals with Transcription factor E2F1 (Homo sapiens) (UniProt Q01094). The assay can be described thus: ATG_E2F_CIS: Attagene CIS-FACTORIAL HepG2 Assay for human E2F Transcription Factor 1 (AID 2282935). To be noted: HepG2 Attagene cis-reporter, E2F reporter RNA transcripts; actives raise or lower the signal. Summed up:
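First, HepG2 cells were transfected with reporter transcription units. Next, they were dosed for 24 h. Then RNA was isolated, converted to cDNA, PCR-amplified, FAM-labeled, HpaI-digested and analyzed by capillary electrophoresis.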

Assay [17] can be described thus: ATG_GRE_CIS: Attagene CIS-FACTORIAL HepG2 Assay for human Glucocorticoid Response Elements (GRE) (AID 2282947). The settings on record: HepG2 GRE cis-reporter, Attagene multiplex mRNA; actives raise or lower the signal. The gist of the method:
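Cells (HepG2) bearing transfected cis-promoter reporter transcription units were treated with chemical for 24 hours. Reporter mRNA was measured via RT-PCR with capillary electrophoresis, and activity was fitted in both directions relative to DMSO.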

The target of assay [18] is Bile acid receptor (Homo sapiens) (UniProt Q96RI1). The assay can be described thus: ATG_IR1_CIS: Attagene CIS-FACTORIAL HepG2 Assay for human Nuclear Receptor Subfamily 1 Group H Member 4 (NR1H4), IR1 submotif (AID 2282946). To be noted: IR1 reporter transcription, actives raise or lower the signal. Summed up:
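Readout: reporter transcript levels by RT-PCR with fluorescent capillary electrophoresis, from HepG2 cells transiently transfected with multiplexed cis-regulated reporters and dosed 24 h. Gain- or loss-of-signal fitted versus DMSO negative control.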

The target of assay [19] is Retinoic acid receptor alpha (Homo sapiens) (UniProt P10276). Kind of assay: ATG_DR5_RAR_CIS: Attagene CIS-FACTORIAL HepG2 Assay for human Retinoic Acid Receptor Alpha (RARE), DR5 submotif (AID 2282934). The settings on record: HepG2 Attagene cis-factorial RARE DR5 reporter, mRNA; actives raise or lower the signal. Summed up:
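Transfected HepG2 reporter cells are exposed to chemicals for 24 h. Then RNA is extracted and the DR5 element reporter transcript is measured by RT-PCR and capillary electrophoresis, with bidirectional curve fitting relative to DMSO.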

A short description of assay [20]: ATG_ERE_CIS: Attagene CIS-FACTORIAL HepG2 Assay for Estrogen Response Element (ERE) (AID 2282940). The settings on record: HepG2 ERE cis-reporter, Attagene RNA transcript; actives raise or lower the signal. The gist of the method:
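HepG2 cells transiently transfected with cis-promoter-driven multiplexed reporter transcription units report endogenous TF activity. After 24 h compound exposure, reporter mRNA is quantified by RT-PCR with capillary electrophoresis fluorescence; bidirectional fitting versus DMSO baseline.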

Sequence of Aryl hydrocarbon receptor (Homo sapiens) (P35869 whole entry, looked up): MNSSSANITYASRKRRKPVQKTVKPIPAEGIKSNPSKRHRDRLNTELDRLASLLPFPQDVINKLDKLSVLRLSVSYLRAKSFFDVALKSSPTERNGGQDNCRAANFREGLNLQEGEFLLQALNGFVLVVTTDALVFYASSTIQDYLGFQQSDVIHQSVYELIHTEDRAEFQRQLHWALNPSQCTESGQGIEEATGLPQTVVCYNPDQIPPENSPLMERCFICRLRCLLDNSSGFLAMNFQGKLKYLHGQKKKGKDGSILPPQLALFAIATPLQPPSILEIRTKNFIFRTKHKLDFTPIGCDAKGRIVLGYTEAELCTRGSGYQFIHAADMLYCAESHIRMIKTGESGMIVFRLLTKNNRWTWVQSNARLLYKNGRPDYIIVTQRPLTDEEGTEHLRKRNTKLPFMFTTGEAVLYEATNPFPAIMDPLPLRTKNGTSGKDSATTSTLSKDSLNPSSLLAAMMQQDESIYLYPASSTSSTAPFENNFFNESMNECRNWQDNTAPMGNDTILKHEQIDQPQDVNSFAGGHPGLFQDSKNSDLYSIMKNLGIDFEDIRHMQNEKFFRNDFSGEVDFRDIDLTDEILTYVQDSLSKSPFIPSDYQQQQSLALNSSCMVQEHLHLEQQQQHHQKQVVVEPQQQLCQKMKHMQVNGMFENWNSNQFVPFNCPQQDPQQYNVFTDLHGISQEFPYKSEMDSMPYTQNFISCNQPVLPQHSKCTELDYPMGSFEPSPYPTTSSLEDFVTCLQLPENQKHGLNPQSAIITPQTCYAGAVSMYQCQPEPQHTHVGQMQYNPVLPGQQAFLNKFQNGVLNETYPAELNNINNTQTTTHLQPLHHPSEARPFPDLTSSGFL
Sequence of Transcription factor E2F1 (Homo sapiens) (Q01094 whole entry, looked up): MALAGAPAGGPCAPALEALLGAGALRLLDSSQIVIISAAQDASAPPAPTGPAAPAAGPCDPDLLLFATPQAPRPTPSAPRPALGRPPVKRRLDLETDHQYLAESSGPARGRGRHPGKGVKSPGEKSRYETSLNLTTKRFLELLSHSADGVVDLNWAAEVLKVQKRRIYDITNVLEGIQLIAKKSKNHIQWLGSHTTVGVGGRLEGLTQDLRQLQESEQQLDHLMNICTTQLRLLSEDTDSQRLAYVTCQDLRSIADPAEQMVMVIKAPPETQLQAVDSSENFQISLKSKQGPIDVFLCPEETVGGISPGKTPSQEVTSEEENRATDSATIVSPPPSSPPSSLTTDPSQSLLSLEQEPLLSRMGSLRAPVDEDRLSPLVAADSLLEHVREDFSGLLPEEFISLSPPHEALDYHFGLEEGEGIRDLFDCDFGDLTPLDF
Sequence of Bile acid receptor (Homo sapiens) (Q96RI1 whole entry, looked up): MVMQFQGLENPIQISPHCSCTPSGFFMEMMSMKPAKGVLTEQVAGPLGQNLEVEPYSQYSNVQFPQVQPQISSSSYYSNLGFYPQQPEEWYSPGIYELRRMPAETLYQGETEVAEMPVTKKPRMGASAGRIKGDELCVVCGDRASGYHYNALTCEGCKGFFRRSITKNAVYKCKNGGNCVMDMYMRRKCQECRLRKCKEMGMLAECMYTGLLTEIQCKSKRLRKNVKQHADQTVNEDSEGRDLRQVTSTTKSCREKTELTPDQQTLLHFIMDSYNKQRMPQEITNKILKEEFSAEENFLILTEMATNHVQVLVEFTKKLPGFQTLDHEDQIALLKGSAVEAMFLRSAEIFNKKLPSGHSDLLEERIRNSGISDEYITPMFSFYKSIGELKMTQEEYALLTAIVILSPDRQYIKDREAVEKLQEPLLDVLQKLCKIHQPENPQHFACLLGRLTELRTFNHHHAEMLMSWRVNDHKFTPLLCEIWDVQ
Sequence of Retinoic acid receptor alpha (Homo sapiens) (P10276 whole entry, looked up): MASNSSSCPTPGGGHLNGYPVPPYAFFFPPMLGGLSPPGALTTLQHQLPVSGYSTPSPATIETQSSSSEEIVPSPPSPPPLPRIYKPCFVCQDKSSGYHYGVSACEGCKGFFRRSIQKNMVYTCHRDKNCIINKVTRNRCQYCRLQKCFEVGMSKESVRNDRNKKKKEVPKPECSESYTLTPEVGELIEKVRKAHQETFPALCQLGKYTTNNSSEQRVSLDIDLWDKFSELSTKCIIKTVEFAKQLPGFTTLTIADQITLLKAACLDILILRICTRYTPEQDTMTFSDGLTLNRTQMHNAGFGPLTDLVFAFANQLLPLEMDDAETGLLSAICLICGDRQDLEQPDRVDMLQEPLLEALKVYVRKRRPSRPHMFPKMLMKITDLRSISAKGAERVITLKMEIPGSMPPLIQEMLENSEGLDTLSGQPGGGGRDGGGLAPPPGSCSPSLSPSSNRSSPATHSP

For the compound `O=C(O)CC(O)(CC(=O)O)C(=O)O`, the compound was called inactive in assay [1], in assay [2], in assay [3], in [4], in [5] and in assay [6]. The result in assay [7], in assay [8], in assay [9], in [10], in assay [11] and in assay [12] was inactive. The call in [13], in assay [14] and in [15] was inactive.

As for `COc1ccc(N)cc1`, the call in assay [1], in [2], in assay [3], in assay [4], in [5] and in assay [16] was inactive. Besides, the result in assay [6], in assay [7], in assay [8], in [9], in [10] and in assay [11] was inactive. The outcome in [12], in assay [13], in [14], in assay [17] and in assay [15] was inactive.

`COc1nn(C(=O)NS(=O)(=O)c2ccccc2OC(F)(F)F)c(=O)n1C`: the outcome in [1], in assay [2], in [3], in [4], in [5] and in [6] was inactive. Also, the compound was called inactive in [7], in [8], in assay [10], in assay [11], in [12] and in assay [13]. For the same compound, the compound was called inactive in assay [14], in [18] and in [15].

As for `O=C=Nc1ccc(Cl)cc1`, the result in [1], in [3], in assay [4], in assay [5], in assay [19] and in assay [16] was inactive. The result in assay [6], in [7], in [8], in [9], in assay [20] and in assay [10] was inactive. Besides, the result in [11], in assay [13], in [14] and in assay [15] was inactive. Further, in assay [12], the AC50 is 162 µM (active).

With `C=CC(F)(C(F)(F)F)C(F)(F)C(F)(F)F` (stereo not drawn), the call in assay [1], in [2], in [3], in assay [4], in [5] and in assay [6] was inactive. For the same compound, the outcome in [8], in assay [9], in assay [10], in [12], in assay [13] and in [14] was inactive. Besides, the compound was called inactive in assay [18] and in assay [15].
